Screening data: PubChem BioAssay, National Center for Advancing Translational Sciences (NCATS)
Pf growth 96h: inhibits malaria parasite growth, 96 h | Potency, µM (highest dose often 28.7 µM), usual class: inhibitors | P. falciparum luciferase reporter growth, 96 h | 320,000 tested, 6.9% active | AID 504834
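Cell-based qHTS: luciferase-tagged P. falciparum in erythrocytes (2% hematocrit, 0.05% parasitemia final) incubated with compounds for 96 hours, 37 C, 5% CO2; luciferase detection reagent then added and luminescence measured.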
MARV entry inh: inhibitors of Marburg virus binding or cell entry; Marburg virus pseudotyped entry inhibition, cell reporter; Potency, µM (highest dose often 37.8 µM), usual class: inhibitors; 300,000 tested, 1.8% active; calls by dose curve; tested in HEK293 cells
Cycloheximide cs: counter-screen for Shiga toxin inhibitors: cycloheximide protein synthesis inhibition | 300,000 tested, 12% active | max response, % | cell reporter, cycloheximide protein synthesis inhibition counterscreen; in the data active = max response mostly above about 13%, no sharp cut-off; inactive = mostly below about 14%; also: read at 38.3 µM for the half of the compounds with a filed dose
Shiga toxin inh: blocks Shiga toxin action in Vero cells | 290,000 tested, 9.2% active | Vero cells, Shiga toxin protein synthesis inhibition reporter | inhibition, % at 38.7 µM; in the data active = inhibition mostly above about 28%, no sharp cut-off; inactive = mostly below about 43%
Lassa entry inh: inhibitors of Lassa virus binding or cell entry. AID 540256. Potency, µM (highest dose often 37.9 µM), hits mostly inhibitors. Lassa virus pseudotype entry inhibition, cell reporter. 300,000 tested, 1.2% active; calls by dose curve; tested in HEK293 cells; also: nearly all actives have a fitted effect of over 50% in size
Pf growth 48h: P. falciparum growth inhibition at 48 hours (one generation); AID 504832; Potency, µM (series often up to 28.7 µM), hits mostly inhibitors; 310,000 tested, 5.9% active; P. falciparum luciferase growth in erythrocytes, 48 h
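Read-out is firefly luciferase luminescence from an integrated reporter in P. falciparum, so falling signal marks reduced parasite growth. Infected erythrocytes were at 2% hematocrit and 0.1% parasitemia (final) in Albumax-supplemented RPMI 1640.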
Each line names hits and unclear results; the compound was inactive in the other large screens. Shown are actives, neighbours in structure and some others; about 19% of the full set was active somewhere. Unless noted, calls follow the shape of the dose curve; as a rule, active = well fitted inhibition curve with a large enough effect; inconclusive = small, poorly fitted or top-dose-only effect, or another doubt; inactive = no such curve, though single readings can be large or run the other way.

CCOC(=O)c1cnc(SC)nc1Sc1cc(Cl)ccc1Cl	Pf growth 96h 10µM, MARV entry inh inconclusive, Pf growth 48h inconclusive
COc1cccc(/C=N/NC(=O)c2ccoc2C)c1	MARV entry inh inconclusive, Cycloheximide cs 42.3, Shiga toxin inh 57.2, Lassa entry inh inconclusive
COc1ccc(CNc2cccc(C)n2)c(O)c1	none
O=C1/C(=C/c2cccs2)COc2ccccc21	MARV entry inh inconclusive, Cycloheximide cs 34.3, Shiga toxin inh 92.5
N/C(=N\N=C\c1ccc(O)cc1)c1nonc1N	MARV entry inh 21µM, Cycloheximide cs 30, Lassa entry inh inconclusive
NS(=O)(=O)c1ccc(N/C=C\C(=O)c2cccc3ccccc23)cc1	Pf growth 96h inconclusive, Cycloheximide cs 21.4
O=C1NC2(Nc3ccccc31)C(=O)Nc1ccccc12 (stereo not drawn)	Cycloheximide cs 23.6, Shiga toxin inh 58.9, Pf growth 48h inconclusive
O=C1Cc2cc(O)ccc2O1	none (no result: Pf growth 96h, Cycloheximide cs, Shiga toxin inh, Pf growth 48h)
Cc1cc(OCC(=O)N(C)Cc2ccccc2)ccc1Br	Pf growth 96h inconclusive, Cycloheximide cs 34, Shiga toxin inh 56 (no result: MARV entry inh, Lassa entry inh)
Nc1c(C(=O)OCC2CCCO2)c2nc3ccccc3nc2n1C1CCCC1 (stereo not drawn)	Pf growth 48h 10.4µM
CC(C)(C)OC(=O)NC(Cc1ccccc1)C(=O)N1CCCC1C(=O)O (stereo not drawn)	none (no result: MARV entry inh, Lassa entry inh)
O=S(=O)(NC1=NCCCCC1)c1ccccc1Cl	none (no result: MARV entry inh, Lassa entry inh)
COc1ccc(OCc2ccc(-c3nc(C#N)c(N4CCCCC4)o3)o2)cc1	none (no result: Pf growth 96h, Cycloheximide cs, Shiga toxin inh, Pf growth 48h)
CCOc1ccc2c(c1)nc(C)n2C	none
COc1cccc(N2CCN(CC(=O)Nc3ccc(SC(F)F)cc3)CC2)c1	none
Cc1ccccc1-c1nc(CN(C)C(C)c2ccon2)c(C)o1 (stereo not drawn)	Pf growth 96h 2.3µM
COCc1ccc(C(=O)N2CCCC(N(C)CCc3ccc(OC)c(OC)c3)C2)s1 (stereo not drawn)	Pf growth 96h inconclusive
CCn1c(O)c(C=NC2CCCC2)sc1=S	MARV entry inh inconclusive, Cycloheximide cs 34 (no result: Pf growth 48h)
O=C(CO)N/N=C/c1ccccc1F	none
COCCn1c(-c2ccc(OC)cc2)cnc1SCC(=O)Nc1cccc2ccccc12	Pf growth 96h 1.7µM, Lassa entry inh inconclusive, Pf growth 48h inconclusive
COc1ccc(C2/C=C\CN(Cc3ccccc3)C(C)C(=O)N2Cc2ccc(F)cc2)cc1 (stereo not drawn)	Cycloheximide cs 36, Shiga toxin inh 62 (no result: Pf growth 96h, MARV entry inh, Lassa entry inh, Pf growth 48h)
C(=C\c1nnc(-c2cccs2)o1)/c1ccccc1	Cycloheximide cs 62.6, Shiga toxin inh 71.2, Lassa entry inh inconclusive
CN(C)c1cc[n+](CC(=O)Nc2cc(C(F)(F)F)ccc2Cl)cc1	Pf growth 96h 0.828µM, Pf growth 48h 1.65µM
Brc1ccc(Nc2nc3ccccc3n3nnnc23)cc1	Pf growth 96h inconclusive, Cycloheximide cs 65.1 (no result: Lassa entry inh, Pf growth 48h)
COc1ccccc1NC(=O)C1=C(C)Nc2nc(SCc3ccccc3F)nn2C1c1cccnc1 (stereo not drawn)	none (no result: Pf growth 96h, Cycloheximide cs, Shiga toxin inh, Pf growth 48h)
CCCC(C)NC(=O)CN(Cc1ccco1)S(=O)(=O)c1ccccc1 (stereo not drawn)	none (no result: MARV entry inh, Cycloheximide cs, Shiga toxin inh, Lassa entry inh)
N#C/C(=C\c1ccc(OC(=O)c2ccc(Br)s2)cc1)c1nc2ccccc2[nH]1	Pf growth 96h inconclusive, MARV entry inh inconclusive, Cycloheximide cs 22, Shiga toxin inh 38
CCC(=O)Nc1nc2n(n1)C(c1ccc(OC)cc1)C=C(c1ccccc1)N2 (stereo not drawn)	Pf growth 96h inconclusive (no result: MARV entry inh, Lassa entry inh, Pf growth 48h)
COc1ccc(C(=O)NCCS(=O)(=O)NCc2ccco2)cc1	none (no result: Cycloheximide cs, Shiga toxin inh)
CC1S/C(=N/N=C/c2cccs2)NC1=O (stereo not drawn)	Cycloheximide cs 16, Shiga toxin inh 20
Cc1nc2ccc(S(=O)(=O)NCC(=O)N3CCN(c4ccccc4)CC3)cc2s1	Pf growth 96h inconclusive, Pf growth 48h inconclusive
CC#CC[N+](C)(C)CC(=O)c1ccccc1	none (no result: MARV entry inh, Lassa entry inh)
COc1ccc(Cl)cc1S(=O)(=O)Nc1ccc2[nH]c(=O)[nH]c2c1	Lassa entry inh inconclusive (no result: Pf growth 96h, Cycloheximide cs, Shiga toxin inh, Pf growth 48h)
C=CCSc1nc2c(c(C3CC=CCC3)c1C#N)CCC2 (stereo not drawn)	Pf growth 96h 8.3µM, Pf growth 48h inconclusive
CCC(C)NC(=O)CSCc1nc(-c2ccc(C)cc2)oc1C (stereo not drawn)	Lassa entry inh inconclusive (no result: Pf growth 96h, Cycloheximide cs, Shiga toxin inh, Pf growth 48h)
Cn1c(SCC(=O)NCC2CCCO2)nc2c([nH]c3ccccc32)c1=O (stereo not drawn)	none
Cc1cc(Nc2cccc([N+](=O)[O-])c2)c2ccccc2n1	Pf growth 48h inconclusive
CC(C)Oc1ccc(/C(O)=C2/C(=O)C(=O)N(CCN3CCNCC3)C2c2ccc(C(C)C)cc2)cc1 (stereo not drawn)	none (no result: MARV entry inh, Lassa entry inh)
O=C(COc1ccccc1Br)NCc1ccco1	Cycloheximide cs 19
Cc1[nH]c2ccccc2c1C(=O)CSc1nc2ccccc2c(=O)n1CCCN1CCOCC1	MARV entry inh 11µM, Pf growth 48h inconclusive (no result: Pf growth 96h)
CCOc1ccccc1CNc1ncnc2ccc(-c3c(C)noc3C)cc12	Pf growth 96h inconclusive, Cycloheximide cs 30.1, Pf growth 48h inconclusive (no result: MARV entry inh, Lassa entry inh)
O=C(Cn1ncc2c3ccccc3n(Cc3ccc(F)cc3)c2c1=O)N1CCC2(CC1)OCCO2	Pf growth 96h inconclusive, MARV entry inh 14µM, Lassa entry inh inconclusive, Pf growth 48h 12µM
COc1cc(S(=O)(=O)N2CCCCC2)ccc1NC(=O)c1ccc(F)cc1	Pf growth 96h 10.4µM
CCCN(C(=O)CSCC(=O)Nc1cccc(C)c1)c1c(N)n(Cc2ccccc2)c(=O)[nH]c1=O	none
O=C1CSC(c2ccccc2)N1c1ccccc1F (stereo not drawn)	none (no result: MARV entry inh, Lassa entry inh)
COc1ccc2cc(C(=O)N3CCN(c4cccc(C)c4C)CC3)[nH]c2c1	Pf growth 96h inconclusive, MARV entry inh inconclusive, Pf growth 48h inconclusive
O=S(=O)(Nc1nc2ccccc2nc1N1CCN(c2ccccc2)CC1)c1ccc(F)cc1	none
COC(=O)C[C@H]1c2ccccc2[C@@H]2C(=C[C@@H](C)[C@H]3C(=O)N(c4ccccc4)C(=O)[C@H]32)N1C(=O)OC	none (no result: Pf growth 96h, Cycloheximide cs, Shiga toxin inh, Lassa entry inh, Pf growth 48h)
Cc1ccn2cc(-c3ccc(NC(=O)c4ccco4)cc3)nc2c1	MARV entry inh inconclusive, Cycloheximide cs 43, Shiga toxin inh active, Lassa entry inh inconclusive, Pf growth 48h inconclusive
COC(=O)C(Cc1cccc(C)n1)(c1ccccc1)c1ccccc1	Pf growth 96h inconclusive, MARV entry inh inconclusive, Pf growth 48h 9.3µM
O=C(COC(=O)c1cccc([N+](=O)[O-])c1)NCc1cccs1	none (no result: MARV entry inh, Lassa entry inh)
Cc1c(C(=O)OC2CCCC2C)[nH]c2c1C(=O)CCC2 (stereo not drawn)	Cycloheximide cs 48, Shiga toxin inh 64
Cc1ccc(S(=O)(=O)N2CCCc3ccccc32)cc1C	Cycloheximide cs 17, Shiga toxin inh 23
CCOC(=O)N1CCN(c2ccc(C(=O)c3cccc(F)c3)cc2)CC1	MARV entry inh inconclusive (no result: Pf growth 48h)
Cn1c(NN)nc2c1c(=O)n(Cc1ccccc1)c(=O)n2C	Pf growth 48h 11.7µM (no result: MARV entry inh, Lassa entry inh)
O=C(CNCCO)N1N=C(c2cccs2)CC1c1cccs1 (stereo not drawn)	none
CCOc1ccc(S(=O)(=O)N2CCCC(C(=O)NCc3ccccn3)C2)cc1 (stereo not drawn)	none (no result: Lassa entry inh)
COc1ccc(S(=O)(=O)N2CCc3ccccc32)cc1C(=O)OCc1c(C)noc1C	Pf growth 96h inconclusive, MARV entry inh 3.5µM, Lassa entry inh 18µM, Pf growth 48h inconclusive
